Calb FLC: C. albicans growth inhibition with fluconazole, primary screen, CaCi-2 strain, Alamar Blue fluorescence; growth inhibition, % (no concentration beside the values); C. albicans CaCi-2 (fluconazole-resistant clinical isolate) + fluconazole, 48 h; 300,000 tested, 0.57% active; AID 1979, 2009;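 active = growth inhibition above about 58% in most replicates, limit read from the data, passing the limit was not always enough; inconclusive = exactly half the replicates above a set limit; inactive = most replicates below a set limit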;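 note: all wells also contain fluconazole at 8 µg/ml as a sub-toxic cotreatment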
CSC inhib: cancer stem cell viability inhibitors, primary screen, luminescence; cancer stem cell-like cells viability; inhibition, % at 7.5 µM; 300,000 tested, 1.1% active; AID 2717, 2010; in the data active = inhibition above about 75%; inconclusive = no clear call, values can overlap the other calls; tested in HMLE shEcad cells
ALR inh: inhibitors of human ALR sulfhydryl oxidase, primary screen, biochemical, H2O2 detection, HRP-luminol luminescence, single point; FAD-linked sulfhydryl oxidase ALR (Homo sapiens), P55789; inhibition, % (test concentration not listed); 290,000 tested, 3.8% active; purified ALR, DTT oxidation;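 active = mean replicate inhibition above about 79%, with every replicate also reaching it, limit read from the data; inconclusive = only one of the two criteria met; inactive = mean below limit and not every replicate reaching it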
Target sequence (P55789 whole entry, looked up): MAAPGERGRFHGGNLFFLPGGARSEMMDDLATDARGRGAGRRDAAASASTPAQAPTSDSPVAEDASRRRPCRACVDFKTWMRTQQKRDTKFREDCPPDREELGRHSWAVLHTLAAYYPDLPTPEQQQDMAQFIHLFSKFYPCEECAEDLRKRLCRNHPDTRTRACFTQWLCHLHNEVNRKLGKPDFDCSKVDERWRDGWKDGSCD
PP1 inh: PP1-alpha phosphatase inhibitors, primary screen, counter-screen for PP5 inhibitor project, biochemical, fluorescence, OMFP substrate, single point; purified PP1alpha; inhibition, % at 6.7 µM; 320,000 tested, 0.9% active;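 active = inhibition above the mean inhibition of all tested compounds plus 3 SD, computed separately for each screening campaign, cut at about 15% in these data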
Target sequence (P62136 whole entry, looked up): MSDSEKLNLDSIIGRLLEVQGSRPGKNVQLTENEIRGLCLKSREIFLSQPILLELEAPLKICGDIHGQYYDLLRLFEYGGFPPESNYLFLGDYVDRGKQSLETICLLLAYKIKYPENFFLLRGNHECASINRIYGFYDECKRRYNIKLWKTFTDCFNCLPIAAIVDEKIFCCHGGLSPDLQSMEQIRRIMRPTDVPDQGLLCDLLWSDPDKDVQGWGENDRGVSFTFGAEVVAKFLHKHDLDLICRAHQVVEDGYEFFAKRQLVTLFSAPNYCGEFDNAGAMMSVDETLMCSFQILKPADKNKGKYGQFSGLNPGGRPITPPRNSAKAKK
PP5 primary: PP5 phosphatase inhibitors, primary screen, biochemical, fluorescence | Serine/threonine-protein phosphatase 5 (Homo sapiens), P53041 | purified PP5c, OMFP substrate fluorescence | inhibition, % at 6.7 µM | 320,000 tested, 0.18% active | AID 1987, 2009;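 active = inhibition above the campaign's mean inhibition across all tested compounds plus 3 SD, cut at about 9.5% in these data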
Each line names hits and unclear results; the compound was inactive in the other large screens. An excerpt weighted towards active compounds, which were near 5.4% of everything screened.

CC(C)(C)c1ccc(O)c(/C=N\O)c1	none
COc1ccc2nc(Nc3ccccc3OC)sc2c1	ALR inh 99
Cc1ccc(CS/C(Nc2ccccc2C)=C(\C#N)C(=O)NCc2ccco2)c(C)c1	ALR inh 99.2
Cc1ccc(-c2csc(CC(N)=O)n2)cc1	Calb FLC inconclusive, ALR inh 91.1
CC1CN(CCCCOc2cccc(Oc3ccccc3)c2)CC(C)O1 (stereo not drawn)	CSC inhib 195
Cc1nc(-c2ccc(NC(=O)CC(C)C)cc2)cs1	ALR inh 99.6
CC(C)OP(=O)(OC(C)C)C(O)c1ccc(N(C)C)cc1 (stereo not drawn)	ALR inh 97
CN=Cc1sc2ccccc2c1O	none
CCOC(=O)c1[nH]c(C)c(C(=O)N2CCCC(Nc3ccc(C)c(C)c3)C2)c1C (stereo not drawn)	ALR inh 99
CNC(=O)COC(=O)c1ccc(Cl)c(S(=O)(=O)N2CCCC2)c1	none
CSc1sc(C)cc1C=O	Calb FLC inconclusive
O=C(O)c1ccc(CSc2nnc(-c3ccc(Cl)cc3)o2)cc1	none
COc1ccc(/C=N/Nc2ncnc3c2[nH]c2ccc(C)cc23)c(OC)c1OC	none
N#Cc1c(-c2ccccc2)nc(N2CCN(Cc3ccccc3)CC2)[nH]c1=O	none
CCOC(=O)CCc1c(C)c2ccc(OC3CCCCC3=O)cc2oc1=O (stereo not drawn)	none
O=C(CSc1nnc(Cc2ccccc2)n1Cc1ccco1)NC12CC3CC(CC(C3)C1)C2	none
Cc1ccc(S(=O)(=O)Oc2ccccc2/C=C2\SC(=O)NC2=O)cc1	none
C/C(=N\NC(=O)c1c(C)nc2ccccn12)c1ccc(N2CCOCC2)cc1	ALR inh 87
C/C(=N\Nc1ccc(Cl)cc1)c1c(O)cc(C)oc1=O	Calb FLC 125, ALR inh 99
CC(C)(C)Nc1nc(OCC(F)(F)F)nc(OCC(F)(F)F)n1	none
Nc1ccc2nc3c(=O)n(CCc4ccccc4)c(=O)[nH]c3nc2c1	CSC inhib 76.9
C=CCn1c(Cc2csc(N)n2)nnc1SCC(=O)Nc1ccc(C(=O)OCC)cc1	none
COc1ccc(NC2CCCN(C(=O)c3ccc(C)c(N4CCNC4=O)c3)C2)cc1 (stereo not drawn)	ALR inh 97.9
O=C(CSc1nc(O)cc(=O)n1-c1ccccc1)Nc1nc2ccccc2s1	ALR inh 99
Cc1cc(Br)c(OCc2ccc(C(=O)N/N=C/c3ccc[nH]3)cc2)c(Br)c1	CSC inhib 98 (no result: Calb FLC)
CC(=O)C1=C(c2ccccc2)N(C(C)=O)n2c(C)nnc2S1	ALR inh 98.7
CC(C)Cn1c(-c2csc3ccccc23)n[nH]c1=S	ALR inh 94.6
COc1ccc(/C=N\NC(=O)c2cc(O)c(O)c(O)c2)cc1CN1CCN(c2ccc(F)cc2)CC1	Calb FLC 99
CN1/C(=C/C2CC(=O)NC2=O)C(C)(C)c2ccccc21 (stereo not drawn)	ALR inh 98 (no result: Calb FLC)
CC1CCN(C(=O)CSc2nc3ccccc3s2)CC1	ALR inh 99 (no result: CSC inhib)
O=C(Cc1ccc(Cl)cc1)Nc1ccc2c(c1)C(=O)NC2=O	CSC inhib 91
Cc1cc2c(cc1C)NC1=C(N2)OC(c2cccc(O)c2)C1=O (stereo not drawn)	none
CCOC(=O)c1cc2sc(C)cc2n1CC(=O)N1CCN(C(=O)c2ccco2)CC1	ALR inh 99
Oc1cc2ccccc2cc1-c1n[nH]c(=S)n1Cc1ccco1	none (no result: ALR inh)
Cc1ncc(CN2CCC(CO)(CCOc3ccccc3)CC2)s1	none (no result: ALR inh)
Cc1ccc(O)c(Nc2c3ccccc3nc3ccccc23)c1	ALR inh 99
COC(=O)c1cn(NC(=O)CC2CCCCC2)c(=O)c2ccccc12	none
COc1cccc(C2C3=C(CC(C)(C)CC3=O)Nc3cc4c(cc32)OCO4)c1 (stereo not drawn)	none
CC1(C)CC(=O)C2=C(C1)Nc1ccccc1NC2c1cccc(F)c1 (stereo not drawn)	ALR inh 99.1 (no result: PP1 inh, PP5 primary)
Cc1nc(-c2ccc(NC(=O)C3CC3)cc2)cs1	none
Cc1cc(C)nc(SCc2nc(N)nc(-c3ccccc3O)n2)n1	none
CCCCN(C)CC(O)Cn1cc(/C=C/C(=O)c2ccc(OCC)cc2)c2ccccc21 (stereo not drawn)	CSC inhib 99.2
Cc1ccc(-c2csc3nc4c5ccccc5c(NCCCN5CCOCC5)nn4c(=O)c23)cc1	none
Cc1ccc(C(C)NC(=O)/C(C#N)=C\c2c(C)[nH]c3ccccc23)cc1 (stereo not drawn)	none
CCC(C)[C@H]1CNCCN1CCc1cc(C(F)(F)F)cc(C(F)(F)F)c1 (stereo partly drawn)	none
O=C(CSC1=NCCS1)Nc1cccc2ccccc12	ALR inh 98
c1ccc(N2N=C(c3cccs3)CC2c2ccco2)cc1 (stereo not drawn)	ALR inh 97
COc1cccc(C(=O)Nc2ccc(NC(=O)Cc3ccccc3)cc2)c1	PP1 inh 17.2
O=C(CN1CCN(c2ccc(O)cc2)CC1)Nc1ccc(S(=O)(=O)N2CCCC2)cc1	ALR inh 88.0 (no result: Calb FLC, PP1 inh, PP5 primary)
CC(=O)c1cc(C(=O)N2CCc3c([nH]c4ccccc34)C2C2CCCCC2)[nH]n1 (stereo not drawn)	Calb FLC 90.9 (no result: ALR inh)
CCOC(=O)N1CCN(CC(O)c2ccc3c(c2)CCN3)CC1 (stereo not drawn)	ALR inh 82
O=C(CSc1ccc2ccccc2c1)NCCCN1CCCC1=O	ALR inh 100
CCc1nnc(N2C(=O)c3ccc(Oc4ccc([N+](=O)[O-])cc4)cc3C2=O)s1	ALR inh 93
N=c1n(CCN2CCCCC2)c2ccccc2n1CC(O)c1ccc(Cl)c(Cl)c1 (stereo not drawn)	none
Cc1ccccc1NC(=S)/C(=C(\[O-])c1cc(C)n(Cc2ccccc2Cl)c1C)[n+]1ccccc1	none
COc1cc(C(C[N+](=O)[O-])c2c(N)n(C)c(=O)n(C)c2=O)ccc1O (stereo not drawn)	none
Cc1nc(NCc2ccccn2)c2c3c(sc2n1)CCCC3	none
CC[C@]12c3[nH]c4ccccc4c3CCN1C(=O)C(CC(=O)NC/C=C(\C)CCC=C(C)C)C[C@@H]2C(=O)N1CCN(C(=O)C2CC2)CC1 (stereo partly drawn)	none (no result: Calb FLC, PP1 inh, PP5 primary)
Cc1cc(S(=O)(=O)Nc2ccc(N(C)C)cc2)c(C)s1	ALR inh 99.5
COc1ccc(OC)c(Nc2nc(-c3sc(NC(=O)c4ccccc4)nc3C)cs2)c1	none
O=C(CCNS(=O)(=O)c1ccccc1)OCC(=O)c1ccc(F)cc1	none
COc1ccc(C2=NN(C(N)=S)C(c3ccccc3)C2)cc1 (stereo not drawn)	none
O=C1c2cccc([N+](=O)[O-])c2C(=O)N1C1CCCCC1	ALR inh 98
COc1ccnc(Oc2ccccc2)c1C#N	none
CC(=O)N1CCN(C(=O)c2ccc(Cl)c(S(=O)(=O)N3CCc4ccccc43)c2)CC1	none (no result: Calb FLC, CSC inhib)
Cc1cccc(NC(=O)Nc2ccncc2)c1	ALR inh 84.5
COCCNC(=O)CSCc1nc(-c2ccc(SC)cc2)oc1C	ALR inh 100
O=C(CSc1nc2ccccc2[nH]1)N1CCN(C(=O)c2ccco2)CC1	none
COc1ccc(N(CC(=O)Nc2cc(Cl)ccc2C)S(=O)(=O)c2c(C)noc2C)cc1	none
O=C(NNC(=S)NCc1ccccc1)c1ccccc1OC(F)F	none
COc1ccc(-c2nc(CS(=O)CC(=O)NC3CCCCC3C)c(C)o2)cc1 (stereo not drawn)	ALR inh 99
CCOc1ccc(-c2nc(CCl)cs2)cc1	none (no result: ALR inh)
CCn1c(=O)cc(SCC(=O)N2CCOCC2)c2ccccc21	none
O=C(O)c1ccc(-c2ccco2)n1Cc1ccccc1	ALR inh 99.4
